# From PubChem BioAssay AID602440 (Sanford-Burnham Center for Chemical Genomics, 2012)
# Out of some 360,000 compounds screened, about 2,300 (0.64%) were called active. The sample as a whole holds a higher share of actives than the screen did. Unmarked numbers belong to inactive results. No stated cut-off is given here; in the data, active means inhibition mostly above about 40% (no sharp cut-off); inactive means mostly below about 27%.
# Target: Sentrin-specific protease 8 (Homo sapiens) (UniProt Q96LD8)
# Assay: blockers of SENP8 deneddylase activity – biochemical, fluorescence, Nedd8 protein substrate, uHTS, primary screen (AID 602440)
# Conditions: recombinant SENP8, Nedd8 substrate fluorescence; at 20 µM; stronger effect = higher value
# Sequence of Sentrin-specific protease 8 (Homo sapiens) (Q96LD8 whole entry, looked up): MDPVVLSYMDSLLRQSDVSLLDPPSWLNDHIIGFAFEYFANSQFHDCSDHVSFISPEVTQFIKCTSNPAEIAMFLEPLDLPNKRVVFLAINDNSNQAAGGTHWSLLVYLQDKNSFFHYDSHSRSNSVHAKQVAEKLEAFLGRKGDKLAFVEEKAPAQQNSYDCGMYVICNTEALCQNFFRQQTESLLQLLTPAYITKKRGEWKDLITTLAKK
row,Compound,inhibition
1,Cc1cc(C)cc(N(CC(=O)NC2CCCC2)C(=O)CCC(=O)Nc2nccs2)c1,10.9%
2,CN(C(=O)COC(=O)CNC(=O)C12CC3CC(CC(C3)C1)C2)c1ccccc1,2%
3,CCOCCCNC(=O)c1c[nH]c2cc(C)ccc2c1=O,5.8%
4,CCN(CC)C(=O)CCC(=O)Nc1ccc(C(=O)OC)cc1,51.9% (active)
5,COc1ccc(Br)c(Cn2c(C)c(C(=O)NCc3cccs3)sc2=O)c1,3.5%
6,O=C(COC(=O)c1ccc(Br)o1)NC12CC3CC(CC(C3)C1)C2,10%
7,O=C(Cc1ccccc1)Nc1ccc(C(=O)Nc2ccccc2C(=O)O)cc1,-13.4%
8,Nc1cccc(S(=O)(=O)Nc2ccc(SC(F)F)cc2)c1,5.2%
9,CN1/C(=c2/s/c(=C3/C(=O)N(c4ccccc4)NC3=Nc3ccccc3)n(C)c2=O)C(C)(C)c2ccccc21,54.8% (active)
10,CC(=O)c1c(N2CCOCC2)nc(=S)n(-c2cc(C)ccc2C)c1C,9.8%
11,C[C@H]1CN([C@@H](C)CO)C(=O)CCCn2cc(nn2)CO[C@@H]1CN(C)S(=O)(=O)c1ccc(-n2cccn2)cc1,8.3%
12,O=C(NCCCN1CCN(c2ccc(F)cc2)CC1)Nc1ccc([N+](=O)[O-])cc1,44.8% (active)
13,OC(c1ccccc1)C(CN1CCOCC1)c1ccccc1 (stereo not drawn),9.9%
14,COc1ccc(NC(=O)CSc2nnnn2-c2cccc(OC)c2)cc1,10.5%
15,COc1ccc(-c2nnco2)cc1OC,41.5% (active)
16,CN(C(=O)CN1C(=O)/C(=C/c2ccc(Cl)cc2)SC1=S)C1CCS(=O)(=O)C1 (stereo not drawn),23.9%
17,O=C(CN1CCN(c2ccc(O)cc2)CC1)Nc1ccc(-c2ccccc2)cc1,23.2%
18,CCC(C)CN1CCC(CO)(Cc2ccccc2Cl)CC1 (stereo not drawn),1.5%
19,CCC(=O)N1CCC(C(N)=O)(N2CCCCC2)CC1,23.1%
20,CC(C)(C)CN1CCNC(=O)C1CC(=O)NC1Cc2ccccc2C1 (stereo not drawn),-47.4%
21,CCOc1ccc(C(=O)CCN2CCOCC2)cc1,5.4%
22,Cc1ccc2[nH]cc(CCCN3C(=O)c4ccccc4C3=O)c2c1,8.9%
23,O=C1NC(=O)C2C1C(c1ccc([N+](=O)[O-])cc1)=NN2Cc1ccccc1 (stereo not drawn),-27.9%
